A selection: hits, their analogues and other compounds. The true share with any hit is near 4.5%.
DAX1 inh-1: inhibitors of DAX1 repression of SF-1 activated StAR promoter; AID 652010; HEK293T StAR-luciferase reporter, SF-1/DAX-1 repression relief; actives 1.1% (n = 370,000); inhibition, % at 6.8 µM;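 active = inhibition above the mean over all tested compounds plus 3 SD, cut at about 3.6% in these data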;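 note: higher inhibition means more luminescence from relief of DAX-1 repression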
hcDAF12 agonist: H. contortus DAF-12 activation, primary screen; HEK293 hcDAF-12 lit1-tk-luc reporter, luminescence; 0% DMSO, 100% Δ7-dafachronic acid; activation, % at 6.8 µM; actives 1.4% (n = 370,000);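 active = activation above the mean of all tested compounds plus 3 SD, cut at about 5.5% in these data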
DAX1 inh-2: inhibitors of human orphan nuclear receptor DAX1 (NR0B1). AID 504766. HEK293 Gal4-DAX1 luciferase reporter, luminescence. inhibition, % at 6.75 µM. actives 0.99% (n = 340,000);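 active = inhibition above the mean over all tested compounds plus 3 SD, cut at about 4.2% in these data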;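 note: inhibition shows as a rise in luminescence from relieved DAX1 repression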
Target sequence (P51843 207-470 limits assumed): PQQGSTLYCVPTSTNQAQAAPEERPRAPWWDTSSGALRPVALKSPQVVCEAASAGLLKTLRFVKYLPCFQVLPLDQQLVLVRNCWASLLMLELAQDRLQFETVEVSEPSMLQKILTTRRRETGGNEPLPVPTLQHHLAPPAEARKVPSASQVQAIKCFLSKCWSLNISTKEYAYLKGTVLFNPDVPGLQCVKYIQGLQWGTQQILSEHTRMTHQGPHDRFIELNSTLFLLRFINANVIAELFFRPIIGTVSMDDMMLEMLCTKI
ssDAF-12 act: S. stercoralis DAF-12 activation, primary screen. AID 652126. actives 1% (n = 370,000). activation, % at 6.8 µM. HEK293 ssDAF-12/GRIP1 lit1-tk-luc reporter, luminescence; % of 3 µM dafachronic acid response;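 active = activation above the mean over all tested compounds plus 3 SD, cut at about 0.9% in these data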
hgDAF-12 ag: agonists of H. glycines DAF-12 nuclear receptor. HEK293 GAL4-hgDAF12 UAS-luciferase reporter, agonist luminescence; normalized to butyrate control. activation, % at 6.8 µM. actives 1.8% (n = 370,000);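 active = activation above a cutoff set at the mean of all screened compounds plus 3 SD, cut at about 10% in these data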
GAA850 FXN act: activators of GAA850 frataxin (FXN) promoter | HEK293 lucGAA850 FXN promoter luciferase reporter, 24 h; percent of 10 µM SAHA response | activation, % at 6 µM | actives 0.56% (n = 360,000) | AID 540364;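 active = activation above the average of all compounds screened plus 3 SD, cutoff fixed separately per campaign, cut at about 7.5% in these data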
Large screens that a line does not name were inactive.

CC(=NNc1ccc2ccccc2n1)c1ccccn1	none (no result: DAX1 inh-2, GAA850 FXN act)
CC(C)Oc1cccc(C(=O)Nc2nnc([C@@H]3C[C@H](O)[C@@H](CO)O3)s2)c1	ssDAF-12 act 1.0 (no result: DAX1 inh-2)
NS(=O)(=O)c1ccc(NC(=S)Nc2ccc(S(=O)(=O)Nc3nccs3)cc2)cc1	none (no result: DAX1 inh-2, GAA850 FXN act)
COc1ccc(C=C(C(C)=O)C(=O)c2ccccc2)cc1	none (no result: DAX1 inh-2, GAA850 FXN act)
COC(=O)C1=CN(c2ccc(OC)cc2OC)C(N)=C(C#N)C1c1ccccc1F (stereo unspecified)	none (no result: DAX1 inh-2, GAA850 FXN act)
CN(C)S(=O)(=O)n1ccnc1	none
COc1ccc(-c2cc(-c3nnc(SCC(=O)Nc4ccc(-c5nc6ccc(C)cc6s5)cc4)n3N)[nH]n2)cc1	hgDAF-12 ag 13 (no result: DAX1 inh-2, GAA850 FXN act)
COC(=O)[C@H](C(C)C)N(Cc1cn(Cc2ccccc2)nn1)S(=O)(=O)c1ccccc1Br	none (no result: DAX1 inh-2, GAA850 FXN act)
NC(=NCCc1c[nH]c2ccccc12)NC(=O)OCc1ccccc1	none (no result: DAX1 inh-2, GAA850 FXN act)
O=S(=O)(Nc1cccc2ccccc12)c1cccs1	hcDAF12 agonist 6.1
Cc1noc(C)c1-c1ccc(C(=O)NC2CCCCC2)c2occc12	ssDAF-12 act 1.7 (no result: DAX1 inh-2)
CC(C)CCNC(=O)C(=O)Nc1ccccc1	hgDAF-12 ag 13
Cc1[nH]n(-c2ccccc2)c(=O)c1C(c1ccc(C(=O)O)cc1)c1c(C)[nH]n(-c2ccccc2)c1=O	ssDAF-12 act 2.1
CC(=O)N1CCN2C(=O)C1CCCC(=O)c1cc(C3CCCCC3)ccc12 (stereo unspecified)	DAX1 inh-2 4.3
O=C(Cn1c(-c2cncs2)nc2ccccc21)NCc1cccs1	none (no result: DAX1 inh-2, GAA850 FXN act)
CCN(CC)C(=S)SCC(=O)c1ccc(F)cc1	ssDAF-12 act 1.1
Cc1ccc(S(=O)(=O)N(C)CC(=O)NCC(=O)Nc2ccc(F)c(F)c2F)cc1	DAX1 inh-2 4.7
Cc1cccc(NC(=S)NNC(=O)c2csc3c2CCCC3)c1	hgDAF-12 ag 11
Cc1sc2nc(CN3CCCC3)nc(N3CCN(S(=O)(=O)c4cccs4)CC3)c2c1C	DAX1 inh-2 4.7
ClCc1nc2ccccc2c2ccccc12	none
Cc1cccc(C(=O)NN/C=C/C(=O)c2ccccc2)c1	none
COc1cc2c(cc1OC)C1CCc3cc4c(cc3C1N=C2)OCO4 (stereo unspecified)	hgDAF-12 ag 11.1
COc1ccccc1CNC(=O)N1CCC(c2nc3ccc(Cl)cc3[nH]2)CC1	none (no result: DAX1 inh-2, GAA850 FXN act)
CCc1ccc(OCC(=O)Nc2nnc(-c3ccco3)s2)cc1	DAX1 inh-1 4.4
COc1ccc(C2CC(=O)c3c(O)cc(O)cc3O2)cc1O (stereo unspecified)	DAX1 inh-2 4.8
COc1ccc(CC(=O)Nc2cc3oc4ccccc4c3cc2OC)cc1	hgDAF-12 ag 12
COc1ccc(-c2oc3ccccc3c(=O)c2OC(=O)c2ccc(C)cc2)cc1	none
O=C(O)CCC(=O)Nc1ccccc1C(=O)N1CCN(c2ccc(Cl)cc2)CC1	DAX1 inh-2 6.8
COc1ccc(Cc2c(-c3ccccc3)nc3ccc(Br)cn23)c(C)c1	hgDAF-12 ag 13 (no result: DAX1 inh-2, GAA850 FXN act)
CC(=O)c1sc2c(c1N)c(=O)[nH]c(=O)n2-c1ccccc1	none
COc1cccc(/C=N/n2c(SC)nnc2-c2ccccc2)c1O	DAX1 inh-2 4.6
CCOC1=C/C(=C/c2c(N)n3nc(-c4ccccc4)sc3nc2=O)C=CC1=O	none (no result: DAX1 inh-2)
O=CN1N=C(c2ccccc2)CC1c1ccccc1[N+](=O)[O-] (stereo unspecified)	none
C/C(=N/NC(=O)c1ccccn1)c1ccc(O)cc1	DAX1 inh-1 5.1, DAX1 inh-2 4.6, hgDAF-12 ag 12.6
COc1ccc(C(=O)Nc2cccc(/C(C)=N/NC(=O)c3ccc([N+](=O)[O-])c(C)c3)c2)cc1OC	none
O=C(c1ccccc1C(=O)N1CCN(c2ccccc2)CC1)N1CCN(c2ccccc2)CC1	none
COc1cc(Cl)ccc1OCc1cc(C(=O)NCc2cc(C(C)C)no2)no1	DAX1 inh-1 4.1
Nc1nc2ccc(Oc3ccccc3)cc2s1	hgDAF-12 ag 12
COc1ccc(OC)c2sc(NC(=O)c3cccc(N4C(=O)CCC4=O)c3)nc12	DAX1 inh-2 4.5
O=C(O)CCC(=O)Nc1ccccc1C(=O)Nc1ccccc1	none
O=c1cccccc1NN=C1CCCCC1	DAX1 inh-2 5.8, hgDAF-12 ag 10.6
CC1CCN(C(=O)CSc2nc3ccccc3s2)CC1	hcDAF12 agonist 6.5, DAX1 inh-2 4.6, hgDAF-12 ag 12
CC(NC(=O)Cc1ccccc1F)c1ccc(F)cc1 (stereo unspecified)	DAX1 inh-2 4.8
O=c1c(OC2OC(CO)C(O)C(O)C2OC2OC(CO)C(O)C(O)C2O)c(-c2ccc(O)cc2)oc2cc(O)cc(O)c12 (stereo unspecified)	DAX1 inh-2 4.6
COc1ccccc1NC(=O)Cn1ccn(-c2cccc3ccccc23)c(=O)c1=O	none
Cc1ccnc(NC(=O)c2cccc(OC(F)F)c2)n1	none
Cc1cc(NC(=O)Cn2cc([N+](=O)[O-])cn2)no1	DAX1 inh-2 4.7
COc1cc(NC(=O)c2cc3sccc3n2C)cc(OC)c1	hcDAF12 agonist 6.0
C[C@H]1CNC(=O)c2c(C(=O)N3CCN(c4ccccc4)CC3)ncn21	none (no result: DAX1 inh-2, GAA850 FXN act)
CN(C)c1cccc2c1c(NC(=O)c1ccc(Cl)cc1)nn2C	DAX1 inh-2 5.7
Cc1ccc(NC(=O)CN(C)C(=O)c2cc3c(s2)CCCCC3)cc1	none
CCC[C@H]1OC(=O)[C@@H]2CCCN2C(=O)[C@H]([C@H](C)Cc2ccccc2)NC(=O)[C@@H]2CCCN2C(=O)[C@@H]2CCCN2C(=O)[C@H](C(C)C)OC(=O)[C@@H]2CCCN2C(=O)[C@H](C(C)C)NC(=O)C1(C)C	none (no result: DAX1 inh-1, DAX1 inh-2, GAA850 FXN act)
COC(=O)[C@]1(C)N[C@H](CN(C)C(C)=O)[C@@H]2C(=O)N(Cc3ccccc3)C(=O)[C@@H]21	ssDAF-12 act 3.7
Cc1ccc2c(c1)c(N=Nc1ccc([N+](=O)[O-])cc1)c(O)n2C	hcDAF12 agonist 6.0
C=CCN1C(=O)c2n[nH]c(C(C)C)c2C1c1ccc(C)cc1 (stereo unspecified)	none (no result: DAX1 inh-2, GAA850 FXN act)
COC(=O)[C@H](C(C)C)N1CCc2nnn(CC3CCCCC3)c2-c2cc(F)ccc2S1(=O)=O	none (no result: DAX1 inh-2, GAA850 FXN act)
Cc1nnc(SCC(=O)Nc2ccc(Cl)cn2)n1Cc1ccccc1	DAX1 inh-2 6.0
CC(=O)NCCc1cnc[nH]1	GAA850 FXN act 10
Cc1ccc(Cc2c(-c3cccc(Cl)c3)nc3ccc(Br)cn23)cc1	hgDAF-12 ag 11 (no result: DAX1 inh-2, GAA850 FXN act)
O=C(CCS(=O)(=O)Cc1ccccc1)Nc1ncc([N+](=O)[O-])s1	DAX1 inh-1 4.0
Cc1occc1C(=O)Nc1cc(C(C)(C)C)on1	DAX1 inh-1 4.2, hgDAF-12 ag 12
CCc1nc2ccc(C(=O)N3CCN(S(=O)(=O)CC)CC3)cn2c1N(CC)Cc1cccc(Br)c1	none (no result: DAX1 inh-2)
COc1cc(F)c(C2=CC(=O)C[C@H](c3ccc(Cl)cc3)C2)cc1F	none
O=C(C1CCCN1C(=O)c1cccs1)N1CCc2ccccc21 (stereo unspecified)	hcDAF12 agonist 6.0
